The results in this text go back to the supplement of paper PMC12067093, “Discovery and optimisation of a covalent ligand for TRIM25 and its application to targeted protein ubiquitination” (Chemical Science, 2025).

About 21,000 targets were measured; listed, in parts, are those with the largest changes and a random draw of the rest.
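Also: competitive profiling in live THP-1 cells: cysteine peptides tagged with an iodoacetamide desthiobiotin (IA-DTB) probe, intensity after compound treatment relative to DMSO-treated cells.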

Sequence of UniProt P98172 (P98172 whole entry): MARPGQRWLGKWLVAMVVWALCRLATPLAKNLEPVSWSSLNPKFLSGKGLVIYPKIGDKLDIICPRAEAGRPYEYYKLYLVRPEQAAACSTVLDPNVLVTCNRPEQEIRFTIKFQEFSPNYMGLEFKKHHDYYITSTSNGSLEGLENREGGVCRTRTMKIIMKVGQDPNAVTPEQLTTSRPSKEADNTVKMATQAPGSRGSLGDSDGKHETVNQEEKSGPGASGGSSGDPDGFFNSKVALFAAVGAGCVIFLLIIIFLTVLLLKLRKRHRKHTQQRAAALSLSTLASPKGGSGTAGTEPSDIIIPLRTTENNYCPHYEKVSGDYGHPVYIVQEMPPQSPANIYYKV
Sequence of UniProt Q5T8I3 (Q5T8I3 whole entry, looked up): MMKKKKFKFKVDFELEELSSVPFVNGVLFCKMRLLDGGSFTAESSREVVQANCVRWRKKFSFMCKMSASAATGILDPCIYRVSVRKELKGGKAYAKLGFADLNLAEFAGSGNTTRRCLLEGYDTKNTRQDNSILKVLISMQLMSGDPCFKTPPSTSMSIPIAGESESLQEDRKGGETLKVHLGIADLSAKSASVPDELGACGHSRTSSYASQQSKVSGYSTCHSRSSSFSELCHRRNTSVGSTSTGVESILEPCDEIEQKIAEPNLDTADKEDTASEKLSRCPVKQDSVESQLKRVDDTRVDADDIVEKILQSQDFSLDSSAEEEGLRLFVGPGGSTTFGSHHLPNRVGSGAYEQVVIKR
Sequence of UniProt Q7Z2K6 (Q7Z2K6 whole entry, looked up): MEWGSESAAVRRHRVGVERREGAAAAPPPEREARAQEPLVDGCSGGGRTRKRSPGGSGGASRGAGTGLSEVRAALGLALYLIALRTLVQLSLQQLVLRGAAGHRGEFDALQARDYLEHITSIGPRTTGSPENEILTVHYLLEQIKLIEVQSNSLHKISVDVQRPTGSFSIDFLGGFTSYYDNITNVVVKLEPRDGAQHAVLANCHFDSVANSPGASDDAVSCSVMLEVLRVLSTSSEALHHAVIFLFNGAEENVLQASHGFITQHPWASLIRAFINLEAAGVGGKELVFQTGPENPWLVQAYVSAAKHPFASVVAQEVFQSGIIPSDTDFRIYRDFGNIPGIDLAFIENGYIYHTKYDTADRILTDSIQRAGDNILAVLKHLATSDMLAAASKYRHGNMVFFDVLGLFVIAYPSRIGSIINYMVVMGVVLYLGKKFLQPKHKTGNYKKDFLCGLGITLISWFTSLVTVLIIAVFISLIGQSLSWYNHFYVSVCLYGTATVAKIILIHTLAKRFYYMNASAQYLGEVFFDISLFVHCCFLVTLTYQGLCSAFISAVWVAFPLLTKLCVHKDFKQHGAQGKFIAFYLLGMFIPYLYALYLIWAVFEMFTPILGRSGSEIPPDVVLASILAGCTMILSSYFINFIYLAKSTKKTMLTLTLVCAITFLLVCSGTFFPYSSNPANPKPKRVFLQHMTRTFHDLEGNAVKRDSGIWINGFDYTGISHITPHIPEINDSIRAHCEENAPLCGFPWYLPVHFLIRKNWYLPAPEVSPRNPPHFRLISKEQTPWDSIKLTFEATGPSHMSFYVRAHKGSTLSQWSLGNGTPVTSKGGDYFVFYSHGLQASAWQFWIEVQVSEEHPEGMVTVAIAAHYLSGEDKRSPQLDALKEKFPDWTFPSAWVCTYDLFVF
Sequence of UniProt Q92889 (Q92889 whole entry, looked up): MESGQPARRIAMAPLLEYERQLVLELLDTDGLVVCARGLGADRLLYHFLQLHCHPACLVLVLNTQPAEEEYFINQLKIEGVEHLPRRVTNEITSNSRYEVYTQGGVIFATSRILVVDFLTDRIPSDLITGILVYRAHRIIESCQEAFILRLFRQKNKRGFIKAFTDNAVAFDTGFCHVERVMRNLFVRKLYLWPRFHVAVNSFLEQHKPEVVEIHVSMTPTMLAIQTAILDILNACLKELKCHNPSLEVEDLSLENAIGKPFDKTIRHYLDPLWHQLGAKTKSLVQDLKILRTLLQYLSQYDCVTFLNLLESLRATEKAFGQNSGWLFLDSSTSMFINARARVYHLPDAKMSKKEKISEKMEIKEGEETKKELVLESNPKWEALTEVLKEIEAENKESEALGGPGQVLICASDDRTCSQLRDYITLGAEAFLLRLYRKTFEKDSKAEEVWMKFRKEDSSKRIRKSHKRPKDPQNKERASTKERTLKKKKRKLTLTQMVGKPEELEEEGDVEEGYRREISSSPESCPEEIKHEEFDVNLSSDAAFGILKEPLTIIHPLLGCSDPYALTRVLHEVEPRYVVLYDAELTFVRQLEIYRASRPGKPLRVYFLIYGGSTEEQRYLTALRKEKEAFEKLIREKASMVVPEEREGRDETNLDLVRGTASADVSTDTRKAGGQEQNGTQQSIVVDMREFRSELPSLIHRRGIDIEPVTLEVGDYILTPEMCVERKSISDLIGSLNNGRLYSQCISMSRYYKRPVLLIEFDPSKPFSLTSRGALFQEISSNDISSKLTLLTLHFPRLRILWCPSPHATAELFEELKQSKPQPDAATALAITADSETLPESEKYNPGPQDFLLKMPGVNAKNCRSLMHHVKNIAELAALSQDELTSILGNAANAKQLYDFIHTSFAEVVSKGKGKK
Sequence of UniProt P07814 (P07814 whole entry, looked up): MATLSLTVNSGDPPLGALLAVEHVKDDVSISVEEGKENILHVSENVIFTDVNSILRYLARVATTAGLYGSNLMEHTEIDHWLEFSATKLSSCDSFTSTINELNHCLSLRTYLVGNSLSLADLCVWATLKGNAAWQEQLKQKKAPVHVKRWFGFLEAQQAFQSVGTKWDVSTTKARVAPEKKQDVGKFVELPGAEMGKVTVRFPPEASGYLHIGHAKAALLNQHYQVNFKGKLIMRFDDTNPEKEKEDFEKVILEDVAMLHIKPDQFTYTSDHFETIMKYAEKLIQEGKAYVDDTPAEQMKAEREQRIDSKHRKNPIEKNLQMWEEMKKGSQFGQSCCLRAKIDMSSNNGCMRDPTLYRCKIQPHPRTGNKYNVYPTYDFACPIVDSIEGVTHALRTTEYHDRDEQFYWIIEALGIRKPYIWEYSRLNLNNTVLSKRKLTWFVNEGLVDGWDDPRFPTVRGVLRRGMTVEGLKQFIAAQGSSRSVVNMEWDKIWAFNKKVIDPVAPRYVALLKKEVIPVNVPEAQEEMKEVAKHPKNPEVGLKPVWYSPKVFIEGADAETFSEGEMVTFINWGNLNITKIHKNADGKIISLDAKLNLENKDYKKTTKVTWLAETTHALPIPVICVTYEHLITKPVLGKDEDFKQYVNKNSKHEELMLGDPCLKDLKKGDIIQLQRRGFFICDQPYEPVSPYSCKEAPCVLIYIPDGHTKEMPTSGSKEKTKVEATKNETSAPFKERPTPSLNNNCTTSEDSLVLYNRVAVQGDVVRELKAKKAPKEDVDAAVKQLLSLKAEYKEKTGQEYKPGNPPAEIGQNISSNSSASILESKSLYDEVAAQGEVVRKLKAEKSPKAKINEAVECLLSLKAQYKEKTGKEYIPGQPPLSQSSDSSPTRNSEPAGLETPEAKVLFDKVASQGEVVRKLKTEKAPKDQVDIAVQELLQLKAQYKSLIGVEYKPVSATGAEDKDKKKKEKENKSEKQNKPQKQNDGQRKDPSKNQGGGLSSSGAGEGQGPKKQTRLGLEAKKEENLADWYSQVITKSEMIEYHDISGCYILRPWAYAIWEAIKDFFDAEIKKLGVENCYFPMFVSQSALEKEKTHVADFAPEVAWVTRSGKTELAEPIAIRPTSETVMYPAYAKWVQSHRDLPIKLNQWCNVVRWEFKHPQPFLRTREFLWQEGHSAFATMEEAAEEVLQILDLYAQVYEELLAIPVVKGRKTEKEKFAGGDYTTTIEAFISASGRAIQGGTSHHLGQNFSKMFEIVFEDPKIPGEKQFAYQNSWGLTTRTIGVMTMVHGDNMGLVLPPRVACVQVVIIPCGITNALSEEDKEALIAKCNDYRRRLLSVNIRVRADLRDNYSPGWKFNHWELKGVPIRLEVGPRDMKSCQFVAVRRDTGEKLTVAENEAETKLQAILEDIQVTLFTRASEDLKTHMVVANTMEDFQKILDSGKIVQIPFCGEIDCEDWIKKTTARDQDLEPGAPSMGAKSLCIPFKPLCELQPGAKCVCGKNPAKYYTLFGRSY
Sequence of UniProt Q8TB52 (Q8TB52 whole entry, looked up): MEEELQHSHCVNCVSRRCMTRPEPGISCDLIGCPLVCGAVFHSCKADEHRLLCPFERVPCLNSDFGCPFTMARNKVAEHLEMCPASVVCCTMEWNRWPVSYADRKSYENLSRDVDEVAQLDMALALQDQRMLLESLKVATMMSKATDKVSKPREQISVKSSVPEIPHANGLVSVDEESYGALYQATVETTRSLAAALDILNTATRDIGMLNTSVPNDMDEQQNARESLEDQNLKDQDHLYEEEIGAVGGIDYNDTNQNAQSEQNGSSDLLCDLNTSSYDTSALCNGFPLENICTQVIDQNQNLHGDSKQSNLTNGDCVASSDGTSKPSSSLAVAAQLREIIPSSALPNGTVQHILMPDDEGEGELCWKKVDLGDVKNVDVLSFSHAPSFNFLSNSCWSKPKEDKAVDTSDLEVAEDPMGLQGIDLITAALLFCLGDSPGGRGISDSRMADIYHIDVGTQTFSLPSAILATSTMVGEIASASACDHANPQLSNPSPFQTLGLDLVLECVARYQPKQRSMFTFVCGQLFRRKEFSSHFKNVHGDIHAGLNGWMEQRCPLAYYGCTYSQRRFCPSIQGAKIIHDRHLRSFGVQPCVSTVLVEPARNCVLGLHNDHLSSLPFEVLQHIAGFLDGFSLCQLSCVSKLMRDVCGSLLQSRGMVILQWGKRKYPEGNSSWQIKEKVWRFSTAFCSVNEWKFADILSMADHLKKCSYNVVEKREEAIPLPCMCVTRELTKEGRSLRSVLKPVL
Sequence of UniProt P60981 (P60981 whole entry, looked up): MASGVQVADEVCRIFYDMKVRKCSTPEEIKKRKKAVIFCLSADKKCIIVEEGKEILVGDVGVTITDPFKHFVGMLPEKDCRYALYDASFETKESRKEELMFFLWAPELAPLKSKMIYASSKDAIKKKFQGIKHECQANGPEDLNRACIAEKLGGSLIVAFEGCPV

Compound in the first experiment: Cc1cc(ccc1-c1ccccc1)C(=O)N1CCCN(CC1)C(=O)CCl [compound 10]
Put plainly: probe-labelled cysteine peptide fold change vs DMSO (competition) (log2 fold change); higher = less target engagement (more negative = stronger competition). As to conditions: 10 µM; THP-1; incubation time: 4 h.
Take “EFNB1_P98172_89+101_LYLVRPEQAAACSTVLDPNVLVTCNRPEQEIR (UniProt P98172)”: the “probe-labelled cysteine peptide fold change” value was -0.388.
With “DYNC1H1_Q14204_1888_CYLTMTQALEAR (UniProt Q14204)”, the “probe-labelled cysteine peptide fold change” value is -0.0386.
Regarding “FBXO30_Q8TB52_90_VAEHLEMCPASVVCCTMEWNR (UniProt Q8TB52)”, the “probe-labelled cysteine peptide fold change” value was -0.103.
Still for that read-out and setting: for “ELP4_Q96EB1_361_LNNLICDESDVK (UniProt Q96EB1)” the value was -0.0288; for “EML2_O95834_110_CLAIHPDMVTIATGQVAGTTK (UniProt O95834)”, -0.0841.
On the same count and under the same terms, for “FAM98C_Q17RN3_340_REDGGPQCWGR (UniProt Q17RN3)” the value was -0.342.
Still for that read-out and setting: for “FANCG_O15287_417_AQDALTLCEELLSR (UniProt O15287)” the value was 0.0123.
As for “DPH5_Q9H2P9_120_VIHNASIMNAVGCCGLQLYK (UniProt Q9H2P9)”, the “probe-labelled cysteine peptide fold change” value was 0.0911.
Same read-out and setting: to “EXOSC6_Q5RKV6_117_APPGGCEERELALALQEALEPAVR (UniProt Q5RKV6)” belongs -0.5; to “FAM120B_Q96EK7_547_LEALMCTNPEIK (UniProt Q96EK7)”, -0.253; to “EXOSC1_Q9Y3B2_40_HGYIFSSLAGCLMK (UniProt Q9Y3B2)”, 0.118.
Still for that read-out and setting: for “ERCC4_Q92889_803_ILWCPSPHATAELFEELK (UniProt Q92889)” the value was -0.169.
Same read-out and setting: to “FAM102B_Q5T8I3_254_RNTSVGSTSTGVESILEPCDEIEQK (UniProt Q5T8I3)” belongs -0.237; to “FAM118A_Q9NWS6_113_TGDAKPSFFQDCLMEVFDDLEQHIR (UniProt Q9NWS6)”, 0.174.
Take “ELP4_Q96EB1_412_LGPGCGMMAGGK (UniProt Q96EB1)”: the “probe-labelled cysteine peptide fold change” value is -0.372.
“ELOVL5_Q9NYP7_61_NKQPFSCR (UniProt Q9NYP7)”: the “probe-labelled cysteine peptide fold change” value was -0.567.
Same read-out and setting: for “EXOSC10_Q01780_327_SFLGLTCLMQISTR (UniProt Q01780)” the value was 0.419; for “EZH2_Q15910_260_ELTEQQLPGALPPECTPNIDGPNAK (UniProt Q15910)”, -0.164; for “ERMP1_Q7Z2K6_737_AHCEENAPLCGFPWYLPVHFLIR (UniProt Q7Z2K6)”, -0.0124.
The same measure, in the same setting: to “EXOSC6_Q5RKV6_117_RAPPGGCEERELALALQEALEPAVR (UniProt Q5RKV6)” belongs -0.569.
The same measure, in the same setting: to “EML4_Q9HC35_638_LVDEPGHCADFHPSGTVVAIGTHSGR (UniProt Q9HC35)” belongs 0.109.
In the case of “FCHSD2_O94868_200_SECNSK (UniProt O94868)”, the “probe-labelled cysteine peptide fold change” value was -0.126.
Same read-out and setting: to “FAM120A_Q9NZB2_919_VAAASGHCGAFSGSDSSR (UniProt Q9NZB2)” belongs -0.383; to “ELP1_O95163_23_DIQGPGNPQCFSLR (UniProt O95163)”, 0.145.
The same measure, in the same setting: to “DUT_P33316-2_3_PCSEETPAISPSK (UniProt P33316)” belongs -0.335; to “DSTN_P60981_163_LGGSLIVAFEGCPV (UniProt P60981)”, -0.192.
On the same count and under the same terms, for “FGD3_Q5JSP0_184_LHLLDQVFCTR (UniProt Q5JSP0)” the value was 0.0176; for “EEF1B2_P24534_191_LQIQCVVEDDK<|>EEF1D_P29692_247_LQIQCVVEDDK (UniProt P29692+P24534)”, 0.179.
Consider “EXOSC2_Q13868_259_MMLYDTSILYCYEASLPHQIK (UniProt Q13868)”, for which the “probe-labelled cysteine peptide fold change” value amounted to 0.341.
Still for that read-out and setting: for “DOCK10_Q96BY6_1310_TDNCEK (UniProt Q96BY6)” the value was -0.105.
As to “ERCC3_P19447_342_SGVIVLPCGAGK (UniProt P19447)”, the “probe-labelled cysteine peptide fold change” value is -0.235.
“EDC4_Q6P2E9_976_LCTQLEGLQSTVTGHVER (UniProt Q6P2E9)”: the “probe-labelled cysteine peptide fold change” value was -0.0211.
Consider “DPH7_Q9BTV6_33_HLLACGTYQLR (UniProt Q9BTV6)”, for which the “probe-labelled cysteine peptide fold change” value amounted to 0.0319.
The same measure, in the same setting: for “EPRS_P07814_1076_KLGVENCYFPMFVSQSALEK (UniProt P07814)” the value was 0.288.
For the target “FDX1_P10109_152+155_LGCQICLTK (UniProt P10109)”, the “probe-labelled cysteine peptide fold change” value is -0.319.
The same measure, in the same setting: to “EIF2S1_P05198_98_VSPEEAIKCEDK (UniProt P05198)” belongs -0.267.

Still in this experiment, the particulars now being: 50 µM; THP-1; incubation time: 4 h.
For “EFNB1_P98172_89+101_LYLVRPEQAAACSTVLDPNVLVTCNRPEQEIR (UniProt P98172)”, the “probe-labelled cysteine peptide fold change” value was -0.49.
Same read-out and setting: for “DYNC1H1_Q14204_1888_CYLTMTQALEAR (UniProt Q14204)” the value was -0.161; for “FBXO30_Q8TB52_90_VAEHLEMCPASVVCCTMEWNR (UniProt Q8TB52)”, -0.0583.
On the same count and under the same terms, to “ELP4_Q96EB1_361_LNNLICDESDVK (UniProt Q96EB1)” belongs 0.12.
Still for that read-out and setting: for “EML2_O95834_110_CLAIHPDMVTIATGQVAGTTK (UniProt O95834)” the value was 0.0588; for “FAM98C_Q17RN3_340_REDGGPQCWGR (UniProt Q17RN3)”, -1.05; for “FANCG_O15287_417_AQDALTLCEELLSR (UniProt O15287)”, 0.0425.
With “DPH5_Q9H2P9_120_VIHNASIMNAVGCCGLQLYK (UniProt Q9H2P9)”, the “probe-labelled cysteine peptide fold change” value stood at 0.264.
On the same count and under the same terms, for “EXOSC6_Q5RKV6_117_APPGGCEERELALALQEALEPAVR (UniProt Q5RKV6)” the value was -1.49; for “FAM120B_Q96EK7_547_LEALMCTNPEIK (UniProt Q96EK7)”, 0.187; for “EXOSC1_Q9Y3B2_40_HGYIFSSLAGCLMK (UniProt Q9Y3B2)”, -0.0583.
On to “ERCC4_Q92889_803_ILWCPSPHATAELFEELK (UniProt Q92889)”, for which the “probe-labelled cysteine peptide fold change” value stood at 0.181.
Same read-out and setting: for “FAM102B_Q5T8I3_254_RNTSVGSTSTGVESILEPCDEIEQK (UniProt Q5T8I3)” the value was 0.149.
Still for that read-out and setting: to “FAM118A_Q9NWS6_113_TGDAKPSFFQDCLMEVFDDLEQHIR (UniProt Q9NWS6)” belongs -0.519; to “ELP4_Q96EB1_412_LGPGCGMMAGGK (UniProt Q96EB1)”, -1.07.
Same read-out and setting: to “ELOVL5_Q9NYP7_61_NKQPFSCR (UniProt Q9NYP7)” belongs -1.94; to “EXOSC10_Q01780_327_SFLGLTCLMQISTR (UniProt Q01780)”, 0.333.
“EZH2_Q15910_260_ELTEQQLPGALPPECTPNIDGPNAK (UniProt Q15910)”: the “probe-labelled cysteine peptide fold change” value stood at 0.256.
Still for that read-out and setting: for “ERMP1_Q7Z2K6_737_AHCEENAPLCGFPWYLPVHFLIR (UniProt Q7Z2K6)” the value was 0.222; for “EXOSC6_Q5RKV6_117_RAPPGGCEERELALALQEALEPAVR (UniProt Q5RKV6)”, -1.04; for “EML4_Q9HC35_638_LVDEPGHCADFHPSGTVVAIGTHSGR (UniProt Q9HC35)”, 0.328.
On the same count and under the same terms, for “FCHSD2_O94868_200_SECNSK (UniProt O94868)” the value was -0.158; for “FAM120A_Q9NZB2_919_VAAASGHCGAFSGSDSSR (UniProt Q9NZB2)”, -0.344.
Still for that read-out and setting: for “ELP1_O95163_23_DIQGPGNPQCFSLR (UniProt O95163)” the value was -0.213; for “DUT_P33316-2_3_PCSEETPAISPSK (UniProt P33316)”, -0.042.
On to “DSTN_P60981_163_LGGSLIVAFEGCPV (UniProt P60981)”, for which the “probe-labelled cysteine peptide fold change” value is -0.173.
On the same count and under the same terms, for “FGD3_Q5JSP0_184_LHLLDQVFCTR (UniProt Q5JSP0)” the value was 0.345.
As for “EEF1B2_P24534_191_LQIQCVVEDDK<|>EEF1D_P29692_247_LQIQCVVEDDK (UniProt P29692+P24534)”, the “probe-labelled cysteine peptide fold change” value amounted to 0.387.
In the case of “EXOSC2_Q13868_259_MMLYDTSILYCYEASLPHQIK (UniProt Q13868)”, the “probe-labelled cysteine peptide fold change” value came to 0.254.
Same read-out and setting: to “DOCK10_Q96BY6_1310_TDNCEK (UniProt Q96BY6)” belongs -0.108; to “ERCC3_P19447_342_SGVIVLPCGAGK (UniProt P19447)”, -1.63; to “EDC4_Q6P2E9_976_LCTQLEGLQSTVTGHVER (UniProt Q6P2E9)”, 0.299.
On to “DPH7_Q9BTV6_33_HLLACGTYQLR (UniProt Q9BTV6)”, for which the “probe-labelled cysteine peptide fold change” value came out at 0.078.
For “EPRS_P07814_1076_KLGVENCYFPMFVSQSALEK (UniProt P07814)”, the “probe-labelled cysteine peptide fold change” value is 0.373.
Same read-out and setting: for “FDX1_P10109_152+155_LGCQICLTK (UniProt P10109)” the value was -0.896; for “EIF2S1_P05198_98_VSPEEAIKCEDK (UniProt P05198)”, -1.12.
